These results are taken from ChEMBL document CHEMBL4296182, “CO-ADD screening of NIH NCI Diversity Set V”.

One test deals with Staphylococcus aureus. Put plainly: Antibacterial activity against Staphylococcus aureus MRSA ATCC 43300 (CO-ADD:GP_020); MIC in CAMBH media using NBS plates, by Resazurin F(560/590). The test is classed as functional. To be noted: Concentration 20 uM, ASSAY_TEST Inhibition of Bacterial Growth, detection method Resazurin, Fluorescence (ex560/em590), MEDIA CAMHB, plate type 384well, CORNING #3640, time 18 hr. In general terms: Alamar Blue is a resazurin reagent that responds to reducing activity.

Another test concerns Acinetobacter baumannii. Put plainly: Antibacterial activity against Acinetobacter baumannii ATCC 19606 (CO-ADD:GN_034); MIC in CAMBH media using NBS plates, by Resazurin F(560/590). The test is classed as functional. To be noted: Concentration 20 uM, ASSAY_TEST Inhibition of Bacterial Growth, detection method Resazurin, Fluorescence (ex560/em590), MEDIA CAMHB, plate type 384well, CORNING #3640, time 18 hr.

A further test has as its system Escherichia coli. In words: Antibacterial activity against Escherichia coli ATCC 25922 (CO-ADD:GN_001); MIC in CAMBH media using NBS plates, by Resazurin F(560/590). To be noted: Concentration 20 uM, ASSAY_TEST Inhibition of Bacterial Growth, detection method Resazurin, Fluorescence (ex560/em590), MEDIA CAMHB, plate type 384well, CORNING #3640, time 18 hr. The test is classed as functional.

A further test concerns Klebsiella pneumoniae. To be noted: Concentration 20 uM; ASSAY_TEST Inhibition of Bacterial Growth; detection method Absorption (OD600); MEDIA CAMHB; plate type 384well; NBS; CORNING #3640; time 18 hr.
The subject of a further test is Candida albicans. The following applies: 20 µM.
Another test deals with Cryptococcus neoformans. To be noted: Concentration 20 uM; ASSAY_TEST Inhibition of Fungal Growth; detection method Resazurin; Absorption (OD600-OD570); plate type 384well; NBS; CORNING #3640.

For part of these data: Results with a measured potency or affinity are listed apart.

What is called Inhibition is the relative decrease from the control value, in per cent. As to `CC1(C)SC(C)(C)N(C=O)C1C(=O)O` (centres undefined), the Inhibition in the test with Staphylococcus aureus was -0.19%; in the test with Acinetobacter baumannii it was -4.51%; with Escherichia coli, 4.94%; in the test on Klebsiella pneumoniae it was 4.48%; in the test on Candida albicans it was 1.14%; in the test on Cryptococcus neoformans, -3.91%.
Turning to `Cn1cnc([N+](=O)[O-])c1Sc1nc[nH]n1`, the Inhibition with Staphylococcus aureus is 12.64%; with Acinetobacter baumannii it was 10.96%; with Escherichia coli, 6.64%; with Klebsiella pneumoniae it was 17.02%; with Candida albicans, 2.6%; with Cryptococcus neoformans it was -9.11%.
Take `CCCCC[C@H](O)/C=C/[C@@H]1[C@@H](C/C=C\CCCC(=O)O)[C@@H](O)C[C@H]1O.NC(CO)(CO)CO` [DINOPROST TROMETHAMINE]: the Inhibition in the test with Staphylococcus aureus is 12.44%; in the test with Acinetobacter baumannii, -5.18%; in the test on Escherichia coli, 11.57%; in the test with Klebsiella pneumoniae, 16.21%; in the test on Candida albicans, -0.17%; with Cryptococcus neoformans, -7.36%.
For the compound `OC(C#Cc1ccccc1)(c1ccccc1)c1ccccc1`, the Inhibition in the test with Staphylococcus aureus was 14.7%; in the test with Acinetobacter baumannii it was 1.28%; with Escherichia coli, -2.05%; in the test with Klebsiella pneumoniae it was 4.96%; in the test on Candida albicans, 3.27%; in the test on Cryptococcus neoformans, -7.2%.
Regarding `Nc1ccc(OC(=O)Nc2ccc(O)cc2)cc1`, the Inhibition in the test on Staphylococcus aureus was -11.3%; in the test with Acinetobacter baumannii it was 1%; in the test on Escherichia coli, -11.72%; in the test with Klebsiella pneumoniae it was 2.2%; in the test on Candida albicans it was -2.4%; with Cryptococcus neoformans, 12.42%.
Consider `CCCCn1c(OC(=S)N(CC)CC)cc(C)nc1=S`, for which the Inhibition is 3.12% with Staphylococcus aureus; 15.13% in the test with Acinetobacter baumannii; -6.8% in the test on Escherichia coli; 13.25% in the test with Klebsiella pneumoniae; 7.15% in the test with Candida albicans; -2.34% in the test with Cryptococcus neoformans.
Consider `COc1ccc(C(C)=O)cc1CO/N=C1\CSCc2ccccc21`, for which the Inhibition was 16.78% in the test on Staphylococcus aureus; 9.55% in the test with Acinetobacter baumannii; 4.94% with Escherichia coli; 9.39% in the test on Klebsiella pneumoniae; 18.6% in the test on Candida albicans; -2.91% with Cryptococcus neoformans.
Regarding `Oc1cc(-c2ccc(Cl)cc2)nc2ccccc12`, the Inhibition in the test on Staphylococcus aureus was 0.37%; in the test with Acinetobacter baumannii, 13%; with Escherichia coli, -1.34%; in the test on Klebsiella pneumoniae, 16.07%; in the test on Candida albicans it was 18.1%; with Cryptococcus neoformans it was 5.32%.
As for `CCCCNc1cc(Cl)nc(N)n1`, the Inhibition was 19.23% with Staphylococcus aureus; -9.43% in the test on Acinetobacter baumannii; 4.85% with Escherichia coli; 9.91% with Klebsiella pneumoniae; 0.7% in the test with Candida albicans; -8.27% with Cryptococcus neoformans.
Regarding `Cc1cc(N(C)C)ccc1/N=N/c1ccc2ncccc2c1`, the Inhibition with Staphylococcus aureus was 1.18%; in the test with Acinetobacter baumannii, -8.44%; with Escherichia coli, 5.41%; in the test with Klebsiella pneumoniae, 5.32%; in the test on Candida albicans, 3.26%; in the test on Cryptococcus neoformans, -12.5%.
Turning to `CC(C)c1ccc(-c2nc3ccccc3s2)cc1`, the Inhibition was 16.1% with Staphylococcus aureus; 2.02% in the test on Acinetobacter baumannii; 4.01% with Escherichia coli; 12.27% with Klebsiella pneumoniae; 8.12% with Candida albicans; -7.1% in the test on Cryptococcus neoformans.
Consider `COc1cc2c(c3c1c(=O)c1cccc(F)c1n3C)C=CC(C)(C)O2`, for which the Inhibition in the test on Staphylococcus aureus is 18.94%; in the test with Acinetobacter baumannii, 5.21%; with Escherichia coli, 5.53%; in the test with Klebsiella pneumoniae, 10.26%; with Candida albicans, 1.02%; with Cryptococcus neoformans it was -11.93%.
In the case of `C#CCNc1ccc(C(=O)OCC)cc1`, the Inhibition is 7.69% in the test with Staphylococcus aureus; 8.65% in the test on Acinetobacter baumannii; -0.61% with Escherichia coli; 11.49% with Klebsiella pneumoniae; 5% with Candida albicans; -3.8% with Cryptococcus neoformans.
Turning to `O=C(Nc1ccc(Cl)cc1)c1cc2c(cc1O)[nH]c1ccccc12`, the Inhibition in the test with Staphylococcus aureus was -1.15%; in the test on Acinetobacter baumannii it was -12.34%; with Escherichia coli, 2.48%; in the test with Klebsiella pneumoniae it was 13.56%; in the test with Candida albicans, 8.44%; in the test with Cryptococcus neoformans, -5.53%.
As to `O=C1OCC/C1=C\NCCCCCCCCN/C=C1\CCOC1=O`, the Inhibition in the test with Staphylococcus aureus is -2.67%; with Acinetobacter baumannii it was 17.83%; in the test with Escherichia coli it was 3.41%; with Klebsiella pneumoniae, 9.43%; in the test with Candida albicans, 0.08%; with Cryptococcus neoformans it was -12.67%.
On to `O=C(NCc1ccco1)Nc1ccc([N+](=O)[O-])cc1`, for which the Inhibition in the test on Staphylococcus aureus is 14.72%; with Acinetobacter baumannii, 3.43%; in the test on Escherichia coli, 4.45%; in the test with Klebsiella pneumoniae, 18.95%; in the test with Candida albicans, 5.76%; in the test on Cryptococcus neoformans, -12.12%.
On to `CCCc1cc(=O)oc2c3c(c4c(c12)OC(C)(C)C=C4)OC(C)[C@H](C)[C@@H]3O` (some centres undefined), for which the Inhibition in the test with Staphylococcus aureus is 12.64%; with Acinetobacter baumannii it was -5.36%; with Escherichia coli, 11.63%; with Klebsiella pneumoniae, 20.98%; in the test on Candida albicans, 7.97%; in the test on Cryptococcus neoformans it was -3.22%.
For `CS(=O)(=O)O.Cc1cc2c(cc1[N+](=O)[O-])NC(CNC(C)C)CC2` (centres undefined), the Inhibition with Staphylococcus aureus is 12.97%; in the test with Acinetobacter baumannii, 12.49%; with Escherichia coli, 3.18%; in the test with Klebsiella pneumoniae, 6.82%; in the test on Candida albicans, -0.29%; in the test on Cryptococcus neoformans, -5.85%.
As to `CN1N=C(N)c2cn(C3OC(COP(=O)(O)O)C(O)C3O)c3ncnc1c23` (centres undefined), the Inhibition in the test on Staphylococcus aureus was 8.75%; in the test on Acinetobacter baumannii, 8.14%; in the test with Escherichia coli, -1.62%; in the test on Klebsiella pneumoniae it was 4.46%; with Candida albicans it was -1.48%; in the test with Cryptococcus neoformans, -0.7%.
Consider `c1ccc(/N=N/N2CCOCC2)cc1`, for which the Inhibition was 10.43% in the test with Staphylococcus aureus; -20.45% in the test on Acinetobacter baumannii; 2.82% in the test with Escherichia coli; 4.01% in the test with Klebsiella pneumoniae; 17.7% in the test on Candida albicans; -10.19% in the test with Cryptococcus neoformans.
For `CC(=O)/C=C(\C)Nc1ccccc1O`, the Inhibition is 8.26% in the test on Staphylococcus aureus; -10.28% in the test with Acinetobacter baumannii; 7.16% in the test on Escherichia coli; 26.72% in the test on Klebsiella pneumoniae; 1.01% with Candida albicans; 2.5% in the test on Cryptococcus neoformans.
In the case of `CCCNC(=O)Nc1ccc(C)cc1C`, the Inhibition is 1.69% with Staphylococcus aureus; 10.44% in the test with Acinetobacter baumannii; -6.23% with Escherichia coli; 17.61% in the test on Klebsiella pneumoniae; 5.41% with Candida albicans; -2.02% in the test on Cryptococcus neoformans.
`CCOC(=O)c1nc(O)c2c3c(sc2n1)CCCC3`: the Inhibition in the test with Staphylococcus aureus is 16.28%; in the test on Acinetobacter baumannii, -13.3%; in the test on Escherichia coli, 15.58%; in the test on Klebsiella pneumoniae, 5.02%; in the test on Candida albicans, 10%; in the test with Cryptococcus neoformans, -8.42%.
`Nc1n[nH]c(CO)n1.O=C(O)CO`: the Inhibition in the test with Staphylococcus aureus is 4.42%; with Acinetobacter baumannii, -8.74%; in the test with Escherichia coli it was 3.45%; in the test on Klebsiella pneumoniae, 8.84%; in the test with Candida albicans, 0.2%; in the test on Cryptococcus neoformans, -5.13%.
